# Assay results: PubChem BioAssay (NCI)
# This is part of a sample that, as a whole, favours compounds with a hit. Of some 79,000 tested, about 15% had one in any assay. A number with no mark means an inactive call. Active and inactive are the calls of the source. No stated cut-off is given here; in the data, active means growth inhibition above about 70%; inactive means the rest.
# Legend:
# [1] = NCI Yeast Anticancer Drug Screen. Data for the rad50 strain (AID 155);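 further: 0% = growth of vehicle-only cultures of the same strain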; settings: S. cerevisiae rad50 strain growth inhibition, stronger effect = higher value
# Summary of the method: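 A DNA repair-deficient yeast mutant serves as the test organism; compound-induced growth inhibition is calculated against vehicle-treated cells.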
# [2] = NCI Yeast Anticancer Drug Screen. Data for the mec2-1 strain (AID 157); settings: S. cerevisiae mec2-1 strain, stronger effect = higher value
# Summary of the method: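 mec2-1 yeast strain, carrying an alteration in DNA damage repair or cell cycle control, was exposed to compounds; growth inhibition was measured relative to vehicle-treated controls.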
# [3] = NCI Yeast Anticancer Drug Screen. Data for the sgs1 mgt1 strain (AID 161);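 further: 0% = growth of cultures given vehicle only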; settings: S. cerevisiae sgs1 mgt1 strain, stronger effect = higher value
# Summary of the method: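 Growth of a repair-deficient yeast mutant was monitored after compound treatment and expressed as inhibition relative to vehicle-treated cultures.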
# [4] = NCI Yeast Anticancer Drug Screen. Data for the cln2 rad14 strain (AID 165);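 further: 0% = growth equal to vehicle treated cultures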; settings: S. cerevisiae cln2 rad14 strain, stronger effect = higher value
# Summary of the method: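 Yeast carrying cln2 and rad14 alterations (cell cycle control and DNA damage repair) were exposed to compounds. Growth inhibition was measured against vehicle-treated controls.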
# [5] = NCI Yeast Anticancer Drug Screen. Data for the bub3 strain (AID 167); settings: S. cerevisiae bub3 mutant strain, stronger effect = higher value
# Summary of the method: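 Inhibition values come from growth of compound-treated mutant yeast normalised to vehicle-treated controls.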
# [6] = NCI Yeast Anticancer Drug Screen. Data for the mlh1 rad18 strain (AID 175); settings: S. cerevisiae mlh1 rad18 strain growth inhibition, stronger effect = higher value
# Summary of the method: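 Growth inhibition of the yeast strain was measured after compound exposure and expressed relative to vehicle-treated controls. The strain carries defined defects in DNA damage repair.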
# [7] = at 5.0 µM (retest, dose inferred, filed as 0.5)
# [8] = at 50.0 µM (retest, dose inferred, filed as 5.0)
SMILES,"growth inhibition [1, 7]","growth inhibition [1, 8]",growth inhibition ([1]; at 50.0 µM),"growth inhibition [2, 7] [%]","growth inhibition [2, 8]",growth inhibition ([2]; at 50.0 µM),"growth inhibition [3, 7]","growth inhibition [3, 8]",growth inhibition ([3]; at 50.0 µM),"growth inhibition [4, 7]","growth inhibition [4, 8]",growth inhibition ([4]; at 50.0 µM),"growth inhibition [5, 7]","growth inhibition [5, 8]",growth inhibition ([5]; at 50.0 µM),"growth inhibition [6, 7]","growth inhibition [6, 8]",growth inhibition ([6]; at 50.0 µM)
C=CCSc1nc2ccc(N3C(=O)C=CC3=O)cc2s1,59%,99% (active),94.7% (active),50,99% (active),98% (active),51%,100% (active),97.5% (active),24%,98% (active),96.5% (active),27%,99% (active),99% (active),85% (active),97% (active),97.8% (active)
O=C1c2ccccc2C(=O)c2c1ccc(O)c2O.[Cu],87% (active),92% (active),98% (active),41,95% (active),96.7% (active),99% (active),96% (active),96.9% (active),26%,91% (active),33.1%,86% (active),94% (active),93.6% (active),66%,94% (active),96.8% (active)
COc1cc2c(c(O)c1OC)-c1c(cc(OC)c(OC)c1OC)CC(C)C(C)C2 (stereo not given),-23%,27%,66.9%,-23,11%,46.7%,-15%,63%,74.7% (active),-10%,61%,51.5%,9%,53%,60%,6%,59%,18.7%
COc1cc2c(cc1O)C1C(O)C(O)C=C3CCN(C2)C31 (stereo not given),4%,97% (active),85.5% (active),4,97% (active),84.8% (active),5%,96% (active),82.5% (active),14%,96% (active),84% (active),2%,95% (active),85.5% (active),3%,97% (active),86.9% (active)
Cc1cc2nc(CC(=O)c3ccc4ccccc4c3)c(=O)[nH]c2cc1C,-43%,-24%,94.7% (active),-3,9%,81.4% (active),-5%,-21%,88.3% (active),-17%,-33%,80.9% (active),13%,-19%,89% (active),-16%,-28%,96.7% (active)
COc1c2c(c(C)c3ccc4ccccc4c13)CCN=C2,-11%,93% (active),80.2% (active),-4,95% (active),43.3%,-5%,96% (active),88.2% (active),-9%,83% (active),13.4%,10%,96% (active),79.2% (active),-9%,93% (active),79.9% (active)
O=C1c2ccccc2C(=O)C2OC12 (stereo not given),48%,98% (active),93.2% (active),48,98% (active),95.1% (active),50%,99% (active),94.7% (active),72% (active),99% (active),93.3% (active),73% (active),100% (active),93.5% (active),51%,99% (active),89.9% (active)
C=C1CC2(C[C@@H](c3ccccc3)O[C@@H](c3ccccc3)C2)OC1=O (stereo not given in full),20%,97% (active),95% (active),4,98% (active),94.6% (active),2%,98% (active),94.5% (active),35%,97% (active),90.5% (active),33%,98% (active),95.2% (active),15%,98% (active),92.5% (active)
O=C(O)CCCCCCC(=O)CCl,30%,74% (active),72% (active),22,82% (active),83.5% (active),24%,74% (active),66.2%,25%,38%,23.9%,30%,78% (active),58.4%,19%,86% (active),72.9% (active)
N#C/C(=C1C=C/C(=N/O)C=C/1Cl)c1ccccc1,-3%,-7%,21.7%,-7,4%,24.3%,4%,36%,51.9%,-15%,6%,69.5%,5%,18%,28.1%,-11%,10%,26.4%
